These results are taken from PubChem BioAssay.

The structures appear in SMILES notation. The list shows a part of the results. Calls of active or inactive are those of the source.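 Rule for the calls, unless noted: active = GFP response above 150% of the DMSO level; inconclusive = fewer than 70 events counted for a yeast strain; inactive = the rest.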

Test [1] can be described thus: RPL19A-GFP modulators, yeast TOR pathway, confirmation, cell-based, S. cerevisiae, flow cytometry, cherry picks, mother/daughter gates (AID 2270;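 active = GFP response below 50% of the DMSO control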). As to conditions: S. cerevisiae RPL19A-GFP strain, 3 h, at 10 µM, stronger effect = lower value, 100 = same GFP as DMSO wells.
A short description of test [2]: LAP4-GFP expression modulators in yeast, confirmation, cell-based, cherry picks, flow cytometry, mother/daughter gates (AID 2271;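 active = GFP response above 150% of the DMSO control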;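 note: ratio of sample to DMSO plate mean so 100% equals DMSO level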). To be noted: S. cerevisiae LAP4-GFP strain, 3 h, at 10 µM, stronger effect = higher value, 100 means same as DMSO control. (In general: In flow cytometry, cells or beads pass a laser one at a time.)
Test [3] is described as follows: modulators of MEP2-GFP levels in yeast, confirmation, S. cerevisiae, flow cytometry GFP, cherry picks (AID 2272;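 active = GFP response above 150% of the DMSO control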;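 note: ratio of well signal to plate DMSO mean so 100% equals DMSO level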). To be noted: S. cerevisiae MEP2-GFP strain, 3 h, at 10 µM, stronger effect = higher value.
Test [4] is described as follows: AGP1-GFP expression modulators, hit retest, confirmation, cell-based, flow cytometry, S. cerevisiae, cherry picks (AID 2273).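 Note: median GFP channel fluorescence over the whole cell population gate.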 To be noted: S. cerevisiae AGP1-GFP strain, 3 h, at 10 µM.
The nature of test [5]: modulators of CIT2-GFP expression in yeast, confirmation, S. cerevisiae, GFP fusion, cherry picks, mother/daughter gates (AID 2274). To be noted: S. cerevisiae CIT2-GFP strain, flow cytometry, 3 h, at 10 µM, stronger effect = higher value.
Test [6] can be described thus: compound autofluorescence in yeast s288c, dose response, artefact control for yeast TOR pathway GFP screen, s288c strain (AID 2757;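 active = fluorescence span over the dose series, or activity score, above about 33, limit read from the data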;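 note: thousands of bead-calibrated equivalent soluble fluorophore molecules from median cell fluorescence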). As to conditions: S. cerevisiae s288c, 520 nm autofluorescence, flow cytometry, 3 h; at 33 µM; stronger effect = higher value; zero means same as solvent-only cells.
Setting [7] is: measured here: daughter cell gate.
Setting [8] is: measured here: mother cell gate.
Setting [9] is: measured here: daughter cell gate response.
[10] abbreviates: measured here: mother cell gate response.

As to `Nc1c(C(=O)c2cccs2)sc2nsc(SCCN3CCCCC3)c12`, the GFP response vs DMSO in test [1] was 114% (inactive); in test [1] (setting [7]), 110%; in test [1] (setting [8]), 118%; in test [3], 241% (active). For the same compound, the GFP response relative to DMSO is 142% (inactive) in test [2], 128% in test [2] (setting [9]) and 158% in test [2] (setting [10]). The GFP response, % of DMSO in test [4] was 107% (inactive); in test [5] it was 160% (active); in test [5] (setting [7]), 149%; in test [5] (setting [8]), 173%. The fluorescence change (kMESF span) in test [6] is 17.9 (inactive).

As to `O=C(Nc1ccccc1)c1nnsc1S(=O)(=O)c1ccc(Cl)cc1`, the GFP response vs DMSO was 73.3% (inactive) in test [1], 87.8% in test [1] (setting [7]), 61.5% in test [1] (setting [8]) and 144% (inactive) in test [3]. Further, the figures for the GFP response relative to DMSO in test [2], in test [2] (setting [9]) and in test [2] (setting [10]) were 164% (active), 92.8% and 206%, respectively. Besides, the GFP response, % of DMSO was 87.7% (inactive) in test [4], 95.5% (inactive) in test [5], 93.6% in test [5] (setting [7]) and 84.3% in test [5] (setting [8]). Further, the fluorescence change (kMESF span) in test [6] was 1.31 (inactive).

As for `Oc1ccc2ccccc2c1N=Nc1nccs1`, the GFP response vs DMSO was 101% (inactive) in test [1], 98.1% in test [1] (setting [7]), 98% in test [1] (setting [8]) and 116% (inactive) in test [3]. Besides, the values for the GFP response relative to DMSO in test [2], in test [2] (setting [9]) and in test [2] (setting [10]) were 163% (active), 151% and 165%, respectively. Also, the GFP response, % of DMSO is 89.3% (inactive) in test [4], 105% (inactive) in test [5], 101% in test [5] (setting [7]) and 102% in test [5] (setting [8]). For the same compound, the fluorescence change (kMESF span) in test [6] was 0.51 (inactive).

As for `Cc1nn2c(NCc3ccccn3)c3c(nc2c1-c1ccccc1)CCC3`, the GFP response vs DMSO was 106% (inactive) in test [1], 85.7% in test [1] (setting [7]), 93.7% in test [1] (setting [8]) and 120% (inactive) in test [3]. The values for the GFP response relative to DMSO in test [2] and in test [2] (setting [10]) were 132% (inactive) and 114%, respectively. The GFP response, % of DMSO in test [4] is 103% (inactive); in test [5], 100% (inactive); in test [5] (setting [7]) it was 95.8%; in test [5] (setting [8]) it was 85.9%.

In the case of `Cc1cccc(C)c1NC(=O)C(Cl)C(=O)c1ccccc1` (stereo unspecified), the GFP response vs DMSO in test [1] was 89.9% (inactive); in test [1] (setting [7]), 87.6%; in test [1] (setting [8]) it was 82.5%; in test [3], 100% (inactive). The GFP response relative to DMSO was 241% (active) in test [2], 168% in test [2] (setting [9]) and 252% in test [2] (setting [10]). Besides, the GFP response, % of DMSO in test [4] is 101% (inactive); in test [5] it was 99.7% (inactive); in test [5] (setting [7]), 95.4%; in test [5] (setting [8]), 87.8%. In addition, the fluorescence change (kMESF span) in test [6] is 0 (inactive).

Consider `COc1ccc(S(=O)(=O)NCC(=O)N(CC(=O)NCc2ccco2)Cc2ccc(F)cc2)cc1`, for which the GFP response vs DMSO in test [1] was 100% (inactive); in test [1] (setting [7]), 98.8%; in test [1] (setting [8]), 101%; in test [3], 99% (inactive). For the same compound, the GFP response relative to DMSO in test [2] was 99.5% (inactive); in test [2] (setting [9]), 99.1%; in test [2] (setting [10]), 100%. The GFP response, % of DMSO in test [4] was 103% (inactive); in test [5], 103% (inactive); in test [5] (setting [7]) it was 105%; in test [5] (setting [8]) it was 101%.

`Cc1cc(C)nc(S/C=C/C(=O)c2ccccc2)n1`: the GFP response vs DMSO is 100% (inactive) in test [1], 101% in test [1] (setting [7]), 98% in test [1] (setting [8]) and 121% (inactive) in test [3]. Moreover, the results for the GFP response relative to DMSO in test [2], in test [2] (setting [9]) and in test [2] (setting [10]) were 169% (active), 151% and 191%, respectively. Besides, the GFP response, % of DMSO was 107% (inactive) in test [4], 92.2% (inactive) in test [5], 98.4% in test [5] (setting [7]) and 83.8% in test [5] (setting [8]). For the same compound, in test [6], the fluorescence change (kMESF span) is 1.02 (inactive).

Take `Cc1cc(=O)oc2cc(OC(C)C(=O)NC3CCCC3)ccc12` (stereo unspecified): the GFP response vs DMSO is 102% (inactive) in test [1], 100% in test [1] (setting [7]), 102% in test [1] (setting [8]) and 101% (inactive) in test [3]. Moreover, the GFP response relative to DMSO in test [2] was 95.7% (inactive); in test [2] (setting [9]) it was 94.2%; in test [2] (setting [10]), 95.2%. The GFP response, % of DMSO in test [4] was 105% (inactive); in test [5] it was 95.9% (inactive); in test [5] (setting [7]), 93.8%; in test [5] (setting [8]) it was 95.6%.

Take `Oc1ccc(Br)cc1/C=N/Nc1ccccn1`: the GFP response vs DMSO in test [1] was 93.9% (inactive); in test [1] (setting [7]) it was 92.3%; in test [1] (setting [8]), 83.8%; in test [3], 129% (inactive). The GFP response relative to DMSO in test [2] is 263% (active); in test [2] (setting [9]), 222%; in test [2] (setting [10]), 261%. For the same compound, the GFP response, % of DMSO in test [4] is 91% (inactive); in test [5] it was 112% (inactive); in test [5] (setting [7]), 113%; in test [5] (setting [8]), 98%. In addition, in test [6], the fluorescence change (kMESF span) is 1.31 (inactive).

Consider `Cc1cccn2c(=O)c3cc(C(=O)NCCc4ccccc4)c(=N)n(CCCn4ccnc4)c3nc12`, for which the GFP response vs DMSO in test [1] was 95.8% (inactive); in test [1] (setting [7]), 94.7%; in test [1] (setting [8]), 95%; in test [3] it was 103% (inactive). The results for the GFP response relative to DMSO in test [2] and in test [2] (setting [10]) were 96.5% (inactive) and 92.3%, respectively. The GFP response, % of DMSO was 98.6% (inactive) in test [4], 100% (inactive) in test [5], 99.3% in test [5] (setting [7]) and 97.1% in test [5] (setting [8]).

As to `CC(C)(C)C(=O)NC(=S)NNC(=O)c1ccc(-c2ccccc2)cc1`, the GFP response vs DMSO was 116% (inactive) in test [1], 84.5% in test [1] (setting [7]), 104% in test [1] (setting [8]) and 141% (inactive) in test [3]. For the same compound, the GFP response relative to DMSO in test [2] is 228% (active); in test [2] (setting [10]), 209%. The GFP response, % of DMSO was 129% (inactive) in test [4], 132% (inactive) in test [5], 99.3% in test [5] (setting [7]) and 113% in test [5] (setting [8]).

For `O=C1C=CC(=O)N1c1ccc(N2CCCCC2)cc1`, the GFP response vs DMSO in test [1] is 75.5% (inactive); in test [1] (setting [7]), 86.8%; in test [1] (setting [8]), 63.8%; in test [3] it was 87.8% (inactive). Moreover, the GFP response relative to DMSO in test [2] is 220% (active); in test [2] (setting [9]) it was 99.2%; in test [2] (setting [10]), 218%. The GFP response, % of DMSO is 79.9% (inactive) in test [4], 104% (inactive) in test [5], 97.2% in test [5] (setting [7]) and 89% in test [5] (setting [8]). In addition, in test [6], the fluorescence change (kMESF span) was 0.41 (inactive).
